Out of some 5,500 compounds screened, about 2,000 (36%) were called active. Roughly 18% stayed inconclusive and do not appear here. Cut-off read from the data, not from the text of the source: active = normalized growth mostly below about 0.91 (no sharp cut-off); inconclusive = no clear call, values can overlap the other calls; inactive = mostly above about 0.92. This is one part of the list.
Experiment: chemical genetic growth profiling, strain panel (AID 1159580);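 note: tested at 20 µM; growth read once vehicle control cultures reached saturation at 30 °C; 1 = growth at the plate median or of vehicle wells; lower values mean less growth of the strain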
Details: growth OD

Measured: normalized growth

CSc1nc(N)n(-c2ccccc2)n1
inactive: S. cerevisiae deletion strains, locus YAL013W, strain DEP1, hits give low values 1 | S. cerevisiae deletion strains, locus YBR229C, strain ROT2, hits give low values 1.02 | S. cerevisiae deletion strains, locus YCL061C, strain MRC1, hits give low values 1.02 | S. cerevisiae deletion strains, locus YDL101C, strain DUN1, hits give low values 1 | S. cerevisiae deletion strains, locus YDL134C, strain PPH21, hits give low values 1.01 | S. cerevisiae deletion strains, locus YDR150W, strain NUM1, hits give low values 0.916 | S. cerevisiae deletion strains, locus YEL061C, strain CIN8, hits give low values 1.06 | S. cerevisiae deletion strains, locus YGR078C, strain PAC10, hits give low values 1 | S. cerevisiae deletion strains, locus YGR229C, strain SMI1, hits give low values 0.99 | S. cerevisiae deletion strains, locus YHR030C, strain SLT2, hits give low values 1.05 | S. cerevisiae deletion strains, locus YHR087W, strain rtc3, hits give low values 1 | S. cerevisiae deletion strains, locus YJR043C, strain POL32, hits give low values 0.989 | S. cerevisiae deletion strains, locus YJR075W, strain HOC1, hits give low values 1 | S. cerevisiae deletion strains, locus YKL190W, strain CNB1, hits give low values 1.01 | S. cerevisiae deletion strains, locus YLR039C, strain RIC1, hits give low values 1.03 | S. cerevisiae deletion strains, locus YLR058C, strain SHM2 (second series), hits give low values 1.02 | S. cerevisiae deletion strains, locus YLR085C, strain ARP6, hits give low values 0.995 | S. cerevisiae deletion strains, locus YLR262C, strain YPT6, hits give low values 1.09 | S. cerevisiae deletion strains, locus YML094W, strain GIM5, hits give low values 0.988 | S. cerevisiae deletion strains, locus YMR219W, strain ESC1, hits give low values 1 | S. cerevisiae deletion strains, locus YMR263W, strain SAP30, hits give low values 1 | S. cerevisiae deletion strains, locus YNL153C, strain GIM3, hits give low values 1 | S. cerevisiae deletion strains, locus YNL298W, strain CLA4 (second series), hits give low values 1 | S. cerevisiae deletion strains, locus YNL322C, strain KRE1, hits give low values 1 | S. cerevisiae deletion strains, locus YNR030W, strain Alg12, hits give low values 1.02 | S. cerevisiae deletion strains, locus YPL055C, strain LGE1, hits give low values 0.994 | S. cerevisiae deletion strains, locus YPL241C, strain CIN2, hits give low values 1.01 | S. cerevisiae deletion strains, locus YPR135W, strain CTF4, hits give low values 1.07 | S. cerevisiae strains, strain wild type, hits give low values 1.01
